# Assay results reported in PubChem BioAssay.
# Tested on: glycogen synthase kinase-3 (GSK3A per assay name; protocol says GSK3B)
# Test: compounds binding glycogen synthase kinase-3 – biochemical, small-molecule microarray, 635 nm fluorescence, GSK3A, primary screen (AID 1103); also: the record names both GSK3A and GSK3B
# Details: fluorescence 635 nm, higher = more signal
row,SMILES,composite z-score
1,COC(=O)C1(Cc2ccccc2)C=C2C(=C(C(C)C)C(=O)C2C)CN1 (stereo not given),-1.51
2,COc1ccc([Si](C)(C)[C@@H]2[C@@H](CCO)O[C@]3(C(=O)N(Cc4cccc(N5C(=O)c6cccc7cccc5c67)c4)c4ccccc43)[C@H]2C)cc1,-0.0664
3,C=CCC(OC(C)=O)[C@@H]1[C@@H](N(Cc2cc3ccccc3o2)C(=O)Cc2ccc(F)cc2)c2cc(OCCCO)ccc2N1C(=O)c1ccc2ccccc2n1 (stereo not given in full),-0.497
4,C=CCOC(=O)[C@@H]1[C@H]2C(=O)O[C@H](c3ccccc3)[C@H](c3ccccc3)N2[C@H](c2ccc(OCCOC(=O)[C@H]3C[C@H]4C(=O)N[C@@H](CCCC[N+](C)(C)C)C(=O)N4[C@H]3c3ccc(O)cc3)cc2)[C@@]12C(=O)Nc1ccc(I)cc12,1.33
5,[N-]=[N+]=Nc1ccccc1[C@@H]1OC(c2ccc(OCCCO)cc2)=N[C@]1(CCS(=O)(=O)c1ccccc1)C(=O)NCCN1CCOCC1,1.29
